Laboratory results taken from PubChem BioAssay (NCI).
The panel holds about 79,000 compounds, 15% with a hit somewhere; the sample as a whole holds those more often. A number with no mark means an inactive call. Calls of active or inactive are those of the source. No stated cut-off is given here; in the data, active means growth inhibition above about 70%; inactive means the rest.

Legend:
[1] = NCI Yeast Anticancer Drug Screen. Data for the rad50 strain (AID 155);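 further: 0% = growth of vehicle-only cultures of the same strain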; settings: S. cerevisiae rad50 strain growth inhibition, stronger effect = higher value
Procedure, shortened: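 Inhibition values express reduced yeast growth in compound-treated cultures relative to vehicle-treated controls.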

[2] = NCI Yeast Anticancer Drug Screen. Data for the mec2-1 strain (AID 157); settings: S. cerevisiae mec2-1 strain, stronger effect = higher value
Procedure, shortened: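 Readout is yeast growth inhibition, normalised to vehicle-treated controls, in the mec2-1 strain exposed to compound.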

[3] = NCI Yeast Anticancer Drug Screen. Data for the sgs1 mgt1 strain (AID 161);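 further: 0% = growth of cultures given vehicle only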; settings: S. cerevisiae sgs1 mgt1 strain, stronger effect = higher value
Procedure, shortened: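 This yeast growth screen uses a strain with defined DNA-repair lesions; compound-treated growth is compared with vehicle-treated growth.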

[4] = NCI Yeast Anticancer Drug Screen. Data for the cln2 rad14 strain (AID 165);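 further: 0% = growth equal to vehicle treated cultures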; settings: S. cerevisiae cln2 rad14 strain, stronger effect = higher value
Procedure, shortened: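 Relative to vehicle controls, growth inhibition of compound-treated cln2 rad14 yeast was recorded.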

[5] = NCI Yeast Anticancer Drug Screen. Data for the bub3 strain (AID 167); settings: S. cerevisiae bub3 mutant strain, stronger effect = higher value
Procedure, shortened: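 Steps: expose the mutant yeast strain to compound; grow alongside vehicle-treated cultures; measure growth; express inhibition against the vehicle cultures.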

[6] = NCI Yeast Anticancer Drug Screen. Data for the mlh1 rad18 strain (AID 175); settings: S. cerevisiae mlh1 rad18 strain growth inhibition, stronger effect = higher value
Procedure, shortened: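 Test agents were incubated with a yeast strain of defined genotype (DNA damage repair defect). Inhibition of growth was derived by comparison with vehicle-exposed cultures.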

[7] = at 5.0 µM (retest, dose inferred, filed as 0.5)
[8] = at 50.0 µM (retest, dose inferred, filed as 5.0)

With C=CC(=O)N1C/C(=C\c2ccc([N+](=O)[O-])cc2)C(=O)/C(=C/c2ccc([N+](=O)[O-])cc2)C1 the growth inhibition [1, 7] was 46%, the growth inhibition [1, 8] was 96% (active) and the growth inhibition ([1]; at 50.0 µM) was 28.7%. For the same molecule, the growth inhibition [2, 7] was 33%, the growth inhibition [2, 8] was 97% (active) and the growth inhibition ([2]; at 50.0 µM) was 51.5%. For the same molecule, the growth inhibition [3, 7] was 39%, the growth inhibition [3, 8] was 97% (active) and the growth inhibition ([3]; at 50.0 µM) was 87.3% (active). The growth inhibition [4, 7] was 26%, the growth inhibition [4, 8] was 96% (active) and the growth inhibition ([4]; at 50.0 µM) was 88% (active). The growth inhibition [5, 7] was 25%, the growth inhibition [5, 8] was 96% (active) and the growth inhibition ([5]; at 50.0 µM) was 83.9% (active). For the same molecule, the growth inhibition [6, 7] was 58%, the growth inhibition [6, 8] was 96% (active) and the growth inhibition ([6]; at 50.0 µM) was 81.5% (active).

Work on O=C(O)c1ccc([N+](=O)[O-])o1 yielded a growth inhibition [1, 7] of 6%, a growth inhibition [1, 8] of 32% and a growth inhibition ([1]; at 50.0 µM) of 61%. For the same molecule, the growth inhibition [2, 7] was 1%, the growth inhibition [2, 8] was 16% and the growth inhibition ([2]; at 50.0 µM) was 25.1%. The growth inhibition [3, 7] was 4%, the growth inhibition [3, 8] was 27% and the growth inhibition ([3]; at 50.0 µM) was 70.8% (active). For the same molecule, the growth inhibition [4, 7] was 3%, the growth inhibition [4, 8] was 11% and the growth inhibition ([4]; at 50.0 µM) was 17.6%. For the same molecule, the growth inhibition [5, 7] was -3%, the growth inhibition [5, 8] was 10% and the growth inhibition ([5]; at 50.0 µM) was 38.3%. For the same molecule, the growth inhibition [6, 7] was 6%, the growth inhibition [6, 8] was 41% and the growth inhibition ([6]; at 50.0 µM) was 71.5% (active).

With CCCCCCCCCC(=O)CC(=O)c1ccc(O)cc1O the growth inhibition [1, 7] was 33%, the growth inhibition [1, 8] was 96% (active) and the growth inhibition ([1]; at 50.0 µM) was 86.5% (active). The growth inhibition [2, 7] was 27%, the growth inhibition [2, 8] was 97% (active) and the growth inhibition ([2]; at 50.0 µM) was 89.5% (active). The growth inhibition [3, 7] was 50%, the growth inhibition [3, 8] was 98% (active) and the growth inhibition ([3]; at 50.0 µM) was 89.7% (active). The growth inhibition [4, 7] was 37%, the growth inhibition [4, 8] was 97% (active) and the growth inhibition ([4]; at 50.0 µM) was 88.6% (active). The growth inhibition [5, 7] was 39%, the growth inhibition [5, 8] was 98% (active) and the growth inhibition ([5]; at 50.0 µM) was 89.2% (active). The growth inhibition [6, 7] was 48%, the growth inhibition [6, 8] was 97% (active) and the growth inhibition ([6]; at 50.0 µM) was 87.5% (active).

For C=C(Br)CN(C)CC(=C)Br, the growth inhibition [1, 7] was 0%, the growth inhibition [1, 8] was 40% and the growth inhibition ([1]; at 50.0 µM) was 82% (active). For the same molecule, the growth inhibition [2, 7] was 7%, the growth inhibition [2, 8] was -19% and the growth inhibition ([2]; at 50.0 µM) was -17.1%. It also gave a growth inhibition [3, 7] of 4%, a growth inhibition [3, 8] of -10% and a growth inhibition ([3]; at 50.0 µM) of 22.2%. The growth inhibition [4, 7] was -15%, the growth inhibition [4, 8] was -50% and the growth inhibition ([4]; at 50.0 µM) was 0.15%. The growth inhibition [5, 7] was -2%, the growth inhibition [5, 8] was 5% and the growth inhibition ([5]; at 50.0 µM) was -15%. For the same molecule, the growth inhibition [6, 7] was -6%, the growth inhibition [6, 8] was 25% and the growth inhibition ([6]; at 50.0 µM) was 62.5%.

Molecule COC1OC(CN=[N+]=[N-])C(OC(=O)c2ccccc2)C(OC(C)=O)C1OC(C)=O (stereo not given) has a growth inhibition [1, 7] of -3%, a growth inhibition [1, 8] of -3% and a growth inhibition ([1]; at 50.0 µM) of 7.35%. For the same molecule, the growth inhibition [2, 7] was -24%, the growth inhibition [2, 8] was 23% and the growth inhibition ([2]; at 50.0 µM) was 9.8%. For the same molecule, the growth inhibition [3, 7] was -192%, the growth inhibition [3, 8] was -1% and the growth inhibition ([3]; at 50.0 µM) was 18.1%. For the same molecule, the growth inhibition [4, 7] was 2%, the growth inhibition [4, 8] was -2% and the growth inhibition ([4]; at 50.0 µM) was 0%. The growth inhibition [5, 7] was 61%, the growth inhibition [5, 8] was 73% (active) and the growth inhibition ([5]; at 50.0 µM) was 80% (active). It also gave a growth inhibition [6, 7] of 13%, a growth inhibition [6, 8] of 13% and a growth inhibition ([6]; at 50.0 µM) of 18.2%.

With O=C1C=C(c2ccccc2)S(=O)(=O)c2c(O)cccc21 the growth inhibition [1, 7] was 88% (active), the growth inhibition [1, 8] was 100% (active) and the growth inhibition ([1]; at 50.0 µM) was 99.6% (active). For the same molecule, the growth inhibition [2, 7] was 76% (active), the growth inhibition [2, 8] was 100% (active) and the growth inhibition ([2]; at 50.0 µM) was 99.6% (active). For the same molecule, the growth inhibition [3, 7] was 80% (active), the growth inhibition [3, 8] was 100% (active) and the growth inhibition ([3]; at 50.0 µM) was 99.5% (active). For the same molecule, the growth inhibition [4, 7] was 46%, the growth inhibition [4, 8] was 99% (active) and the growth inhibition ([4]; at 50.0 µM) was 99% (active). The growth inhibition [5, 7] was 71% (active), the growth inhibition [5, 8] was 99% (active) and the growth inhibition ([5]; at 50.0 µM) was 99.2% (active). The growth inhibition [6, 7] was 94% (active), the growth inhibition [6, 8] was 100% (active) and the growth inhibition ([6]; at 50.0 µM) was 99.7% (active).

Clc1ccccc1/C=C/c1ccccn1 gave a growth inhibition [1, 7] of -8%, a growth inhibition [1, 8] of 4% and a growth inhibition ([1]; at 50.0 µM) of 41.2%. For the same molecule, the growth inhibition [2, 7] was -6%, the growth inhibition [2, 8] was -16% and the growth inhibition ([2]; at 50.0 µM) was 30.7%. The growth inhibition [3, 7] was -8%, the growth inhibition [3, 8] was 1% and the growth inhibition ([3]; at 50.0 µM) was 74.7% (active). It also gave a growth inhibition [4, 7] of -9%, a growth inhibition [4, 8] of -16% and a growth inhibition ([4]; at 50.0 µM) of 16.2%. The growth inhibition [5, 7] was -3%, the growth inhibition [5, 8] was 30% and the growth inhibition ([5]; at 50.0 µM) was 67.5%. For the same molecule, the growth inhibition [6, 7] was -7%, the growth inhibition [6, 8] was -6% and the growth inhibition ([6]; at 50.0 µM) was 71.8% (active).

CN(C)c1ccc(N=Nc2ccc(/C=C3\CCOC3=O)cc2)cc1 showed a growth inhibition [1, 7] of -4%, a growth inhibition [1, 8] of 4% and a growth inhibition ([1]; at 50.0 µM) of -3.65%. It also gave a growth inhibition [2, 7] of -5%, a growth inhibition [2, 8] of -1% and a growth inhibition ([2]; at 50.0 µM) of 19.4%. The growth inhibition [3, 7] was -6%, the growth inhibition [3, 8] was -6% and the growth inhibition ([3]; at 50.0 µM) was -0.65%. The growth inhibition [4, 7] was -3%, the growth inhibition [4, 8] was 4% and the growth inhibition ([4]; at 50.0 µM) was 37.2%. It also gave a growth inhibition [5, 7] of -3%, a growth inhibition [5, 8] of 7% and a growth inhibition ([5]; at 50.0 µM) of -2.45%. It also gave a growth inhibition [6, 7] of -1%, a growth inhibition [6, 8] of 3% and a growth inhibition ([6]; at 50.0 µM) of 12.4%.

With Oc1ccc2cc(Br)ccc2c1O the growth inhibition [1, 7] was -28%, the growth inhibition [1, 8] was 97% (active) and the growth inhibition ([1]; at 50.0 µM) was 97.2% (active). The growth inhibition [2, 7] was -11%, the growth inhibition [2, 8] was 97% (active) and the growth inhibition ([2]; at 50.0 µM) was 98.3% (active). For the same molecule, the growth inhibition [3, 7] was 10%, the growth inhibition [3, 8] was 98% (active) and the growth inhibition ([3]; at 50.0 µM) was 97.5% (active). For the same molecule, the growth inhibition [4, 7] was -24%, the growth inhibition [4, 8] was 97% (active) and the growth inhibition ([4]; at 50.0 µM) was 97% (active). The growth inhibition [5, 7] was -5%, the growth inhibition [5, 8] was 98% (active) and the growth inhibition ([5]; at 50.0 µM) was 98% (active). For the same molecule, the growth inhibition [6, 7] was -7%, the growth inhibition [6, 8] was 97% (active) and the growth inhibition ([6]; at 50.0 µM) was 98.2% (active).

In the case of Cc1cc(O)ccc1SC#N, the growth inhibition [1, 7] is reported as -11%, the growth inhibition [1, 8] is reported as 53% and the growth inhibition ([1]; at 50.0 µM) is reported as 87.2% (active). The growth inhibition [2, 7] was -22%, the growth inhibition [2, 8] was 32% and the growth inhibition ([2]; at 50.0 µM) was 80% (active). For the same molecule, the growth inhibition [3, 7] was -13%, the growth inhibition [3, 8] was 28% and the growth inhibition ([3]; at 50.0 µM) was 79.9% (active). The growth inhibition [4, 7] was -3%, the growth inhibition [4, 8] was 21% and the growth inhibition ([4]; at 50.0 µM) was 73.4% (active). For the same molecule, the growth inhibition [5, 7] was -11%, the growth inhibition [5, 8] was 57% and the growth inhibition ([5]; at 50.0 µM) was 79.3% (active). For the same molecule, the growth inhibition [6, 7] was 7%, the growth inhibition [6, 8] was 66% and the growth inhibition ([6]; at 50.0 µM) was 83.5% (active).
